Tb PYK inh: inhibitors of Trypanosoma brucei pyruvate kinase; Q57TT1; TbPYK enzyme, Kinase-Glo Plus ATP luminescence, 45 min; Potency, µM (doses to about 76.8 µM), for inactives: at the highest dose activity, negative = inhibition, hits mostly inhibitors; 410,000 compounds, 0.12% hits; note: potency is the fitted concentration of half-maximal effect; % is set by controls: 0 for no effect and ±100 for the full control effect; nearly all actives have a fitted effect of over 50% in size
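In this concentration-response screen, enzyme-free wells defined baseline while DMSO plates tracked drift. Each reaction combined TbPYK, substrate, compound and 130 uM ADP for 45 min at room temperature. Kinase-Glo Plus luminescence gave the signal.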
CHX counter: counter-screen hit for Shiga toxin inhibitors, cycloheximide. cell reporter, cycloheximide protein synthesis inhibition counterscreen. max response, %. 300,000 compounds, 12% hits. AID 2314; in the data active = max response mostly above about 13%, no sharp cut-off; inactive = mostly below about 14%; note: read at 38.3 µM for the half of the compounds with a filed dose; 0% is about no effect
RE007 growth inh: less growth of the S. pombe RE007 Vpr strain; 360,000 compounds, 0.21% hits; Potency, µM (series often up to 92.2 µM), for the others: top-dose activity change, negative = less growth, most hits filed as inhibitors; S. pombe RE007 Vpr strain, BacTiter-Glo ATP luminescence, 24 h; AID 651644; active = well fitted falling curve with a large enough effect; inconclusive = small, poorly fitted or top-dose-only effect; inactive = no such curve, though single readings can be large or run the other way; note: potency is the fitted concentration of half-maximal effect; % is set by controls: 0 for no effect and ±100 for the full control effect; nearly all actives have a fitted effect of over 50% in size
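Fission yeast RE007 carrying one integrated HIV-1 vpr copy, seeded at OD 0.01 in PMG+AL medium with 23 nL pinned compound. Grown 24 h at 30 degrees; viability read by BacTiter-Glo luminescence after 5 min.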
Giardia FBPA inh: inhibitors of Giardia lamblia fructose-1,6-bisphosphate aldolase | purified Giardia FBPA | AID 2451 | 290,000 compounds, 0.71% hits | Potency, µM (series often up to 59.6 µM), for inactives: at the highest dose activity, negative = inhibition, hits mostly inhibitors | A8B2U2; note: potency is the fitted concentration of half-maximal effect; % is set by controls: 0 for no effect and ±100 for the full control effect; nearly all actives have a fitted effect of over 55% in size
Target sequence (A8B2U2 whole entry, looked up): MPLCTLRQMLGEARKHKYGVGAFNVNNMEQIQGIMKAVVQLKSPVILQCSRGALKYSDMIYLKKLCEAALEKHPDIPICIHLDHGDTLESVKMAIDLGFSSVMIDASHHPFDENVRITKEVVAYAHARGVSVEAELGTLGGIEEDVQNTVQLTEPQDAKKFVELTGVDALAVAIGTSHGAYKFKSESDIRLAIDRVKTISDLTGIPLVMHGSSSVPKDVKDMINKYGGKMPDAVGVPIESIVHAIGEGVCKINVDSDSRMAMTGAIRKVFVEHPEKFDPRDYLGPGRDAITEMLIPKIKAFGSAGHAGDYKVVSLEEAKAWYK
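Giardia FBPA (40 nM reagent) was preincubated 10 min at RT with compound (up to 57.5 uM final), then substrate plus GAPDH/TPI/NAD/arsenate coupling system with diaphorase/resazurin was added; resorufin fluorescence (525/598 nm) was read after 20 min.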
LmPK inhibitor: blocks Leishmania mexicana pyruvate kinase activity | Q27686 | purified LmPK, Kinase-Glo ATP luminescence, 1 h | Potency, µM (doses to about 57.5 µM), for the others: top-dose activity change, negative = inhibition, actives largely listed as inhibitors | 290,000 compounds, 0.37% hits | AID 1721; note: potency is the fitted concentration of half-maximal effect; % is set by controls: 0 for no effect and ±100 for the full control effect
Target sequence (Q27686 whole entry, looked up): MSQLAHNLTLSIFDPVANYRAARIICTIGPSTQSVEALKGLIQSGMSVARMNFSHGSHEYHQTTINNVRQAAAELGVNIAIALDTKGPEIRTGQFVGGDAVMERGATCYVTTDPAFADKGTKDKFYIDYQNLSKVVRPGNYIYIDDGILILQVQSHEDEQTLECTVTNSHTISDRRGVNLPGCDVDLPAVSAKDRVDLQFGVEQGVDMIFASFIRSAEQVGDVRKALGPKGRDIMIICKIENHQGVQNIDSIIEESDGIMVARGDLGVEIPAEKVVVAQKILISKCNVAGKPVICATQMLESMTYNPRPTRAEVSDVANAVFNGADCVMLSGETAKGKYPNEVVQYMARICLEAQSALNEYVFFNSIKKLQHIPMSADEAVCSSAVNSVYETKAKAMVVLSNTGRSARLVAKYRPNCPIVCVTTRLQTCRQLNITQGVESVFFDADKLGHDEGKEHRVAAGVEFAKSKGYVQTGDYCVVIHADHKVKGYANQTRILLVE
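Purified LmPK (0.1 nM) converted ADP (0.1 mM) to ATP with PEP (0.5 mM) in imidazole buffer pH 7.2 with KCl and MgCl2, 1 h at room temperature. ATP was read by Kinase-Glo luminescence; data normalized to uninhibited and no-enzyme controls.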
Shiga inhibitor: inhibitors of Shiga toxin in Vero cells. AID 2315. 290,000 compounds, 9.2% hits. Vero cells, Shiga toxin protein synthesis inhibition reporter. inhibition, % at 38.7 µM; in the data active = inhibition mostly above about 28%, no sharp cut-off; inactive = mostly below about 43%; note: 0% is about no effect
* hit, by the source's call; i = inactive; ? = inconclusive; · = no result given; + = active, no number; [ ] = remark or other dose. Many of the other results were omitted from the sample, so hits are more common in it than they were. Unless noted, calls come from the whole dose curve; as a rule, active = well fitted curve in the direction sought with a large enough effect; inconclusive = small, poorly fitted or top-dose-only effect, or another doubt; inactive = no such curve, though single readings can be large; an effect the other way counts as inactive or inconclusive.

SMILES | Tb PYK inh | CHX counter | RE007 growth inh | Giardia FBPA inh | LmPK inhibitor | Shiga inhibitor
CN(c1ccc(C(=O)N2CCOCC2)cc1[N+](=O)[O-])C1CCCCC1 | -1.1% | 48.3* | 4.7% | 2.4%[12.9 µM] | 0.6% | 94.5*
COC(=O)c1sccc1NC(=S)N1CCN(c2cc(C)ccc2C)CC1 | 4.3% | -4.8 | 4.6% | 1.9% | -0.3% | -2.8
Cc1cccc(CSc2nc(-c3cccc(C)c3)nc3c2Cc2c(CO)cnc(C)c2O3)c1 | 6.9% | · | · | · | · | ·
COc1cc2ccccc2cc1C(=O)Nc1ccc(C)cn1 | -5.0% | 48.4* | -2.6% | -7.1% | -0.5% | 102.4*
COc1ccccc1C(=O)Nc1ccc(NC(=O)c2ccco2)cn1 | 2.3% | 27.6* | -20.1% | 4.3% | 0.1% | 89.9*
CCOc1ccccc1Oc1coc2cc(O)ccc2c1=O | 3.1% | -1.5 | 7.7% | 1.3% | -19.3% | 3.3
CC(C)(C)c1cc(C(C)(C)C)c2oc(=O)c(-c3nc4ccccc4[nH]3)cc2c1 | -2.5% | · | · | · | · | ·
Cc1ccc(C(=O)Nc2onc(C)c2C#N)cc1 | 0.2% | 12.3* | 9.5% | 1.2% | -1.1% | 10.9
Cc1c(NC(=O)c2cc(-n3cnnc3)ccc2Cl)cccc1-c1nc2ccccc2s1 | -0.6% | 23.1* | -14.9% | 11.0% | 0.3% | 36.9*
COc1cccc(CNC(=O)c2cc3c(c(-c4cccc(-c5cccc(C#N)c5)c4)n2)[C@H](CCO)N(S(=O)C(C)(C)C)C3)c1 (some centres not stated) | 0.0% | · | 0.9% | · | · | ·
CC1=C(c2ccc(C)cc2)S(=O)(=O)N=C1N1CCN(c2ccccc2)CC1 | -2.9%[15.4 µM] | · | · | · | · | ·
Cc1ccc(CNc2ccc3c(c2)ncn3C(C)(C)C)cc1 | -15.7% | 40.4* | -2.3% | -9.2% | -4.0% | 132.7*
COc1ccc(-c2noc(N3CCCC(C(=O)Nc4ccc(C(C)=O)cc4)C3)n2)cc1 (configuration not stated) | 0.2% | 27.7* | -3.6% | · | 0.0% | 30.9
O=C(O)Cn1c(O)c(C=Nc2ccccc2)sc1=S | -3.7% | -2.0 | 5.4% | 6.6% | -7.6% | 10.3
Cc1ccc(SCC(=O)NC(C)(C)C)cc1 | 3.7% | 28.3* | 15.9% | 2.0% | -0.2% | 133.0*
O=C(Nc1nnc(-c2cccnc2)o1)c1ccccc1Cl | -0.8% | 9.2 | 12.9% | -1.4% | -4.8%[11.5 µM] | 18.1
CC(=O)c1cc2cccc(OC3(C)CCN(Cc4ccc(-c5ccccn5)cc4)C3)c2o1 (configuration not stated) | ? | · | -20.0% | · | · | ·
O=C(NC(=S)Nc1ccc2oc(=O)ccc2c1)c1cccc(F)c1 | -7.0% | -3.8 | 5.5% | ? | 0.9% | -3.7
COc1ccc(CCNC(=O)c2ccc3c(c2)N(Cc2ccc(F)cc2)C(=O)CS3)cc1OC | 2.3% | · | · | · | · | ·
O=S(=O)(NCCc1ccncc1)c1ccc(S(=O)(=O)N2CCCCCC2)cc1 | 2.3% | -2.3 | -13.8% | 13.1% | 2.6% | -1.8
CCOc1cccc2oc(-c3ccccc3Cl)cc(=O)c12 | · | 58.9* | · | 0.5%[89.2 µM] | · | +
CC(/C=N/N1CCN(c2ccccc2)CC1)=C\c1ccccc1 | 4.7% | -1.0 | 4.3% | -0.9% | -17.4% | -10.5
Cc1cccc(-n2nnc(-c3nc(-c4ccccc4)no3)c2N)c1C | 4.8% | · | · | · | · | ·
COc1ccc(O[C@H]2C=C[C@@H](c3ccccc3)O[C@@H]2CO/N=C(\C)CCN2CCCc3nc(C)c(C)cc32)cc1 | · | · | · | 16.4%[12.9 µM] | · | ·
COc1cc(/C=N\NC(=O)c2ccc(Cl)cc2)ccc1Oc1ccc([N+](=O)[O-])cn1 | -11.1% | 6.8 | -6.0% | 8.7% | -2.6% | 32.9
SMILES | Tb PYK inh | CHX counter | RE007 growth inh | Giardia FBPA inh | LmPK inhibitor | Shiga inhibitor
O=C(CCC(=O)c1ccc[nH]1)c1ccc(Cl)cc1 | -6.4% | 46.0* | -27.9% | -0.7% | -1.2% | 99.8*
COc1ccc(C(=O)/C=C/Nc2ccc(S(=O)(=O)Nc3ncccn3)cc2)cc1 | · | 20.4* | · | 3.6% | 1.7% | 37.7
O=C(Nc1sc2c(c1C(=O)O)CCCCC2)c1cccs1 | -2.3% | 66.0* | ? | -15.4% | -8.8% | 128.6*
N#Cc1cc(-c2ccccc2)nn1-c1ccccc1 | 14.1µM* | 19.1 | -20.0% | ? | 25.1µM* | 16.0
CN(C)c1ccc(-c2nnc(SCC3CCCO3)n2C)cc1 (configuration not stated) | 2.1% | 44.2* | 2.9% | 1.5% | -9.1% | 80.3*
CCn1c(-c2csc3c2CCCC3)n[nH]c1=S | ? | 14.7 | 24.8% | -4.7% | ? | -7.1
Cc1ccccc1Nc1nc(N)nc(CSc2nnc(-c3ccccc3)n2C)n1 | 2.9% | 18.1* | 5.9% | -2.6% | -1.9% | 30.9
COc1ccc(N2c3ccccc3CN(Cc3ccccc3)CC2Cc2cc(OC)c(OC)c(OC)c2)cc1 (configuration not stated) | 0.4% | · | -0.1% | · | · | ·
O=C(Nc1ccc(NC(=O)c2ccco2)cc1)c1ccc2c(c1)OCO2 | 5.9% | 0.7 | 3.3% | 1.5% | -17.3% | 11.9
O=c1c(C=NCc2ccccc2)c(NCc2ccccc2)nc2ccccn12 | 2.4% | 7.4 | 2.4% | -7.5% | -2.0% | 80.1*
CC1CCc2nc(NC(=O)C3CCCO3)sc2C1 (configuration not stated) | -6.8% | 23.8* | 12.6% | ? | -10.9% | 55.4*
COc1ccc(Nc2oc(-c3ccccc3F)nc2C#N)cc1 | -3.7% | 33.6* | -7.2% | 2.9% | 6.7% | 47.2*
N#C/C(=C\c1ccc(F)cc1)C(=O)Nc1ccccn1 | 9.0% | -2.3 | 1.0% | -13.5% | 0.1% | -6.5
CCc1ccc(C(=O)c2cn(CC(=O)Nc3ccc(C)c(C)c3)c3ccccc3c2=O)cc1 | 2.5% | · | · | · | · | ·
CCOC(=O)c1sc(NC(=O)c2cccc(S(=O)(=O)N(CC)CC)c2)cc1C | 5.3% | -0.4 | -1.1% | 0.6% | -4.7% | -7.6
CCC1CCCCN1C(=O)CSc1n[nH]c(-c2ccccc2Cl)n1 (configuration not stated) | 1.8% | · | · | · | · | ·
COc1ccccc1N1CCN(/N=C/C=C/c2ccccc2[N+](=O)[O-])CC1 | -1.5% | 13.0 | -15.4% | -9.8% | -6.4% | 66.7*
COc1ccc2c(CNCCc3cccs3)c(C(=O)O)n(Cc3ccccc3C)c2c1 | -0.8% | · | · | · | · | ·
O=C(COC(=O)c1ccc(O)cc1)Nc1ccccc1[N+](=O)[O-] | -8.1% | 12.7 | -8.4% | 2.8% | -0.2% | -4.4
CC1CCCCN1C(=O)C1CC(c2ccc(F)cc2)=NO1 (configuration not stated) | 11.9% | 58.8* | -2.1% | 0.7% | -1.2% | 90.3*
COc1cc(/C=c2\sc3n(c2=O)CCCN=3)ccc1O | -3.4% | 24.9* | -24.3% | -3.5% | -3.6% | 71.4
CCN1C(=O)/C(=C/C=C2/SCCN2C)SC1=S | -8.2% | 58.9* | 20.1% | -7.9% | -17.8% | 78.0*
O=c1c2cc(N3CCOCC3)ccc2[nH]c(=S)n1Cc1ccco1 | ? | 10.8* | 0.5% | ? | -1.2% | 6.9
C=CCn1c(N/N=C/c2ccc(O)cc2)nc2ccccc2c1=O | 1.7% | 35.5* | 5.6% | -11.8% | -15.7% | 153.3*

Screening data as filed in PubChem BioAssay.
